In the library only some 11% were active in any assay of this set; here they are far more common.
Pf growth 96h – inhibits malaria parasite growth, 96 h | P. falciparum luciferase reporter growth, 96 h | Potency, µM (doses to about 28.7 µM), inactives show top-dose activity change, negative = inhibition, hits mostly inhibitors | 6.9% of 320,000 active
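Two parasite generations (96 h, 37 C, 5% CO2) of compound exposure in infected erythrocytes (0.05% parasitemia, 2% hematocrit). Luciferase-reporter P. falciparum; decreased luminescence indicates inhibited growth, aimed at apicoplast-acting delayed death.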
HCV inhibitor – HCV inhibition | Huh7.5.1 HCVcc-Cre infection, luciferase reporter, 44 h | Potency, µM (top dose mostly 41.8 µM), for inactives: at the top dose activity change, negative = inhibition, usual class: inhibitors | 3.4% of 340,000 active
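Compounds are dispensed onto cells plated 4 h earlier at 1,000 per well, with HCVcc-Cre virus (about 0.5 moi) added next. Following 44 h of culture, luminescent signal is measured for 15 sec after 15 min with substrate at room temperature.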
Pf growth 48h – inhibits P. falciparum growth in the first generation, 48 h; 5.9% of 310,000 active; P. falciparum luciferase growth in erythrocytes, 48 h; Potency, µM (doses to about 28.7 µM), for inactives: at the top dose activity change, negative = inhibition, actives largely listed as inhibitors
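Read-out is firefly luciferase luminescence from an integrated reporter in P. falciparum, so falling signal marks reduced parasite growth. Infected erythrocytes were at 2% hematocrit and 0.1% parasitemia (final) in Albumax-supplemented RPMI 1640.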
AMA1 RON2 block – AMA1-RON2 (P. falciparum) interaction inhibition; AID 720542; AlphaScreen AMA1-biotinylated RON2 peptide binding; Potency, µM (top dose mostly 58.2 µM), for inactives: at the highest dose activity change, negative = inhibition, most hits filed as inhibitors; 0.2% of 360,000 active;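 further: 0% = vehicle wells and -100% = peptide control; nearly all actives have a fitted effect of over 45% in size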
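AMA1 (3D7) with his tag at 25 nM final met compounds first, then biotinylated RON2 peptide at 25 nM; detection used donor plus acceptor beads, 10 µg/mL apiece, read by AlphaScreen after 30 min at room temperature.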
Starred values were filed as active, the others as inactive; ? = inconclusive; · = not tested or not shown; ! = not active in a repeat; [ ] = dose if it differs, or a comment. The call rests on the fitted dose curve; in most records, active means well fitted curve in the direction sought with a large enough effect; inconclusive means small, poorly fitted or top-dose-only effect, or another doubt; inactive means no such curve, though single readings can be large; an effect the other way counts as inactive or inconclusive. Unless noted, on the % scale 0 is the no-effect control and ±100 the full control effect; potency means the concentration at half of the fitted maximal effect.

SMILES	Pf growth 96h	HCV inhibitor	Pf growth 48h	AMA1 RON2 block
O=[N+]([O-])c1nn(-c2ccc3c(c2)OCCO3)n(O)c1=NC1CCCCCC1	5%	-27%	·	?
Oc1ccc(COCc2ccccc2)c2cccnc12	4.1µM*!	5µM*	3.3µM*	?
Cc1ccc(C(=O)N2CCC(C(=O)Nc3cccc([N+](=O)[O-])c3)CC2)cc1	-28%	-1%	28%	-3%
O=S(=O)(c1ccccc1)N(CC1CO1)c1cccc2ccccc12 (centres undefined)	?	-22%	12µM*	-3%
O=C(NC1CCCC1)C(c1ccccc1)N(C(=O)c1ccno1)c1cccnc1 (centres undefined)	·	-3%	·	0%
S=C(Nc1ccc(Br)cc1Cl)N1CCCC1	2.1µM*	24%	-3%	8%
CCNC(=O)C1(C)CCN(C(=O)c2cccc(OC(F)(F)F)c2)C1 (centres undefined)	·	·	·	0%
CCOC(=O)CSc1n[nH]c(NC(C)=O)n1	10%	11%	0%	13%
CCn1cc(CN2CCC(C(=O)Nc3ccc(Oc4ccccc4F)cc3)CC2)c(C)n1	?	2.8µM*	?	-13%
Cc1nn(-c2ccccc2)c2nc(N)c(C#N)c(-c3ccc(F)cc3)c12	?	?	12µM*	3%
CCN(CC)S(=O)(=O)c1ccc(Cl)c(C(=O)Nc2nncs2)c1	44%	-8%	-28%	-2%
CC(C)(C)OC(=O)NCCCCCNC(=O)c1[nH]cnc1C(=O)Nc1ccc(Cl)cc1	?	35µM*	10µM*	161%
Cc1ccc(C(=O)N2CCN(C3c4cccc5cccc(c45)C3NS(=O)(=O)c3ccccc3)CC2)cc1 (centres undefined)	?	?	2.1µM*	-3%
Cc1c(C(=O)Nc2ccc(Oc3ccccc3)cc2)sc2nc3n(c(=O)c12)CCC3	17µM*	6.3µM*	12µM*	-2%
Cc1ccc(C(=O)N2c3ccccc3Sc3ccccc32)cc1	·	·	·	0%
COc1ccc(CCC2(C)NC(=O)N(C(C)C(=O)N3c4ccccc4CC3C)C2=O)cc1 (centres undefined)	?	8%	13µM*	-4%
Cc1cc(C(=O)CSc2nnc(Nc3ccccc3)s2)c(C)n1CC1CCCO1 (centres undefined)	11%[5.75 µM]	?	·	-10%
CCCOC(=O)c1ccc2c(c1)C(=O)N(c1ccccc1)C2=O	12µM*	-3%	·	-2%
COc1ccc2c(c1OC)CN1CCc3cc4c(cc3C1C2)OCO4 (centres undefined)	?	-28%	?	-18%
Fc1ccccc1N1CC(c2ccccc2)C(c2cccs2)=N1 (centres undefined)	12µM*	?	·	297%
CC(=O)c1ccc(OCC(=O)Nc2cccc(S(=O)(=O)N3CCCC3)c2)cc1	4.1µM*	?	?	7%
O=C(Nc1ccccc1Br)c1ccccc1-c1ccccc1	7.4µM*	?	2%	-1%
O=C(OCc1cccc([N+](=O)[O-])c1)c1ccc2ccccc2n1	27%	11%	82%	-6%
COc1ccc(NC(=O)COC(=O)Cc2c(F)cccc2Cl)cc1OC	0%	1%	-2%	-18%
CCS(=O)(=O)N1CCN(C(C)CCc2ccccc2)CC1 (centres undefined)	3.3µM*	-1%	-6%	?
SMILES	Pf growth 96h	HCV inhibitor	Pf growth 48h	AMA1 RON2 block
CCOc1ccc2c(c1)C(C)=CC(C)(C)N2S(=O)(=O)c1ccc(F)cc1	?	?	-16%	13%
CCN(CC)S(=O)(=O)c1ccc(N2CCOCC2)c(NC(=O)c2ccc(N3CCCC3=O)cc2)c1	15µM*	?	7.4µM*	4%
CN1CCN(Cc2nc3ccccc3n2C)CC1CCO (centres undefined)	0%	10%	?	61%
CCCNC(=O)c1onc(CSc2ccc(Cl)cc2)c1C(=O)NC(C)C	4.7µM*	?	12µM*	28%
COc1cccc(NC(=O)CCNS(=O)(=O)c2cccc3nonc23)c1	-3%	14%	22%	-8%
CC1CCN(c2nc3ccc(C(=O)N4CCN(Cc5ccc6c(c5)OCO6)CC4)cc3s2)CC1	4.1µM*	3.2µM*	·	5%
COc1cc2nc(C3CCC3)nc(N3CCN(c4ccccc4OC)CC3)c2cc1OC	?	3.2µM*	13µM*	?
CC(C)c1nc(SCC(=O)Nc2nccs2)c2ccccc2n1	?	-10%	-7%	4%
Nc1ncnc2c1nc(Br)n2[C@@H]1O[C@@H]2COP(=O)(O)O[C@H]2[C@H]1O	·	29%	·	0%
CC(C(=O)N1c2ccccc2Sc2ccccc21)n1nnc(-c2cccs2)n1 (centres undefined)	·	4%	?	0%
CS(=O)(=O)N1CCCCC1c1cc(C(=O)Nc2ccccc2Cl)no1 (centres undefined)	·	·	·	10%
COC(=O)C1=C(C)N(CCc2ccc(OC)c(OC)c2)C(=O)C1	·	-2%	·	4%
Cc1cccc(CN2CCN(C(=O)Cc3ccccc3)CC2)c1	?	2%	?	-20%
CC(C)C(c1nnnn1C(C)(C)C)N1CCN(c2cccc(Cl)c2)CC1 (centres undefined)	-24%	15%	?	-3%
COc1ccc([C@@H]2CC=C(C(=O)O)[C@H](c3ccccc3F)N2S(=O)(=O)c2ccccc2C)cc1	?	21%	?	-6%
C/C(=N\NC(=O)c1ccco1)c1ccc(-c2ccccc2)cc1	?	-12%	?	8%
CCOc1ccc(-c2nnc(SCC(=O)O)n2Cc2ccccc2)cc1	0.93µM*	14%	20%	-7%
Cn1c(=O)c([N+](=O)[O-])c(N2CCSCC2)c2ccccc21	?	?	-10%	-1%
COc1ccc(CCNS(=O)(=O)c2cc3c4c(c2)CC(=O)N4CCC3)cc1	-6%	-11%	9.3µM*	-2%
CCOc1ccc(CCNC(=O)c2ccc3c(=O)[nH]c4c(C(=O)NC(C)C)sc(=S)n4c3c2)cc1	3.3µM*	6%	?	12%
Cn1c(=O)c2c(nc(CN3CCOCC3)n2CC(O)CO)n(C)c1=O (centres undefined)	·	15%	5%	1%
O=C(COC(=O)c1ccc2ccccc2n1)NCc1ccccc1	84%	12%	0%	9%

Screens deposited in PubChem by National Center for Advancing Translational Sciences (NCATS).
